Data from PubChem BioAssay (NCI).
Compounds without any hit were thinned out: in the full panel of roughly 83,000, 20% have a hit.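 Each cell line was grown in a 96-well plate and treated with one concentration of compound for 48 hours. Values below 10 were considered active.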

Key:
Test in all cases: NCI-60 one-dose screen, 48 h (100 = growth as untreated, 0 = no growth, -100 = all killed)
Conditions in all cases: 10 µM unless noted
[1] = system: NCI-H23 lung
[2] = system: NCI-H226 lung
[3] = system: NCI-H322M lung
[4] = system: HOP-62 NSCLC
[5] = system: NCI-H460 lung
[6] = system: HOP-92 NSCLC
[7] = system: NCI-H522 lung
[8] = system: A549/ATCC NSCLC
[9] = system: 786-0 renal
[10] = system: COLO 205 colon
[11] = system: DU-145 prostate
[12] = system: K-562 leukemia
[13] = system: MALME-3M melanoma
[14] = system: MDA-MB-231 breast
[15] = system: RXF 393 renal
[16] = system: SF-268 CNS
[17] = system: SF-295 CNS
[18] = system: SF-539 CNS
[19] = system: UACC-257 melanoma
[20] = system: M14 melanoma

Measured: growth

CCOC(=O)Nc1nccs1
inactive: [1] 112% | [2] 99.6% | [3] 99.6% | [4] 103% | [5] 104% | [6] 92.3% | [7] 104% | [8] 98.3% | [9] 100% | [10] 104% | [11] 109% | [12] 119% | [13] 97.3% | [14] 87% | [15] 108% | [16] 117% | [17] 108% | [18] 101% | [19] 98% | [20] 106%

O=S(=O)(OCCOS(=O)(=O)c1ccccc1)c1ccccc1
inactive: [1] 95% | [2] 87.6% | [3] 97.6% | [4] 94.9% | [5] 97.6% | [6] 99.5% | [7] 90.5% | [8] 93.3% | [9] 93.5% | [10] 112% | [11] 100% | [12] 96.4% | [13] 86% | [14] 111% | [15] 96% | [16] 92.6% | [17] 102% | [18] 102% | [19] 97.2% | [20] 92.3%

CCOC(=O)c1ccc(C(C)(C)C)cc1
inactive: [1] 102% | [2] 101% | [3] 101% | [4] 107% | [5] 109% | [6] 117% | [7] 105% | [8] 102% | [9] 104% | [10] 108% | [11] 104% | [12] 94.5% | [13] 103% | [14] 114% | [15] 118% | [16] 98.9% | [17] 108% | [18] 110% | [19] 99.9% | [20] 104%

C[C@H](CCC[C@H](C)OS(=O)(=O)c1ccccc1)OS(=O)(=O)c1ccccc1
inactive: [1] 107% | [2] 90.4% | [3] 96.7% | [4] 99.9% | [5] 114% | [6] 131% | [7] 86.8% | [8] 117% | [9] 107% | [10] 115% | [11] 119% | [12] 110% | [13] 96.9% | [14] 103% | [15] 142% | [16] 105% | [17] 102% | [18] 91.7% | [19] 107% | [20] 106%

CC1(C)OC(=O)CC1=O
inactive: [1] 98.6% | [2] 76.1% | [3] 108% | [4] 97.9% | [5] 104% | [6] 81.2% | [7] 86.4% | [8] 69% | [9] 98.4% | [10] 99.6% | [11] 109% | [12] 92.2% | [13] 105% | [14] 104% | [15] 103% | [16] 103% | [17] 106% | [18] 102% | [19] 89.4% | [20] 93.9%

Cc1ccc(S(=O)(=O)CCCl)cc1
inactive: [1] 102% | [2] 108% | [3] 128% | [4] 112% | [5] 105% | [6] 76.1% | [7] 113% | [8] 89.5% | [9] 108% | [10] 120% | [11] 112% | [12] 95.6% | [13] 117% | [14] 117% | [15] 100% | [16] 93.8% | [17] 111% | [18] 100% | [19] 100% | [20] 104%

CC(=O)Nc1ccc(C(=O)c2ccc(S(=O)(=O)Nc3ccccc3)cc2)cc1
inactive: [1] 231% | [2] 102% | [3] 73.2% | [4] 100% | [5] 97.8% | [6] 74.2% | [7] 84.4% | [8] 81.3% | [9] 156% | [10] 92.4% | [11] 117% | [12] 112% | [13] 99.5% | [14] 88.1% | [15] 100% | [16] 104% | [17] 109% | [18] 94.7% | [19] 69.6% | [20] 91.8%

CCC1CCC(C)NC1 (stereo not given)
inactive: [1] 91.3% | [2] 93.4% | [3] 108% | [4] 101% | [5] 99.7% | [6] 87.3% | [7] 99.2% | [8] 105% | [9] 102% | [10] 103% | [11] 107% | [12] 102% | [13] 102% | [14] 120% | [15] 107% | [16] 102% | [17] 92.1% | [18] 99.7% | [19] 96% | [20] 95.2%

CCC(=O)Oc1ccc2ccccc2c1
inactive: [1] 100% | [2] 90.2% | [3] 103% | [4] 81% | [5] 99.9% | [6] 86.1% | [7] 99.5% | [8] 99.4% | [9] 96.9% | [10] 102% | [11] 113% | [12] 107% | [13] 93.7% | [14] 90.2% | [15] 105% | [16] 97.5% | [17] 101% | [18] 96.8% | [19] 96.6% | [20] 92.2%

O=C(Nc1c(Cl)cc(Cl)cc1Cl)ON=C1CCCCC1
inactive: [1] 104% | [2] 99.4% | [3] 106% | [4] 100% | [5] 111% | [6] 132% | [7] 95.2% | [8] 99.2% | [9] 99.8% | [10] 126% | [11] 94.9% | [12] 105% | [13] 101% | [14] 101% | [15] 116% | [16] 91.7% | [17] 102% | [18] 97.4% | [19] 102% | [20] 111%

O=C(O)c1ccc(OCc2ccccc2)cc1
inactive: [1] 95.5% | [2] 90.2% | [3] 93.5% | [4] 93% | [5] 108% | [6] 93.2% | [7] 92.4% | [8] 94.5% | [9] 99.4% | [10] 104% | [11] 109% | [12] 108% | [13] 102% | [14] 92.7% | [15] 112% | [16] 106% | [17] 96.2% | [18] 97.5% | [19] 89.9% | [20] 103%

CCOC(=O)C(CCC#N)(CCC#N)C(=O)OCC
inactive: [1] 96.6% | [2] 98.4% | [3] 113% | [4] 102% | [5] 103% | [6] 84% | [7] 117% | [8] 102% | [9] 98.4% | [10] 102% | [11] 110% | [12] 115% | [13] 113% | [14] 105% | [15] 104% | [16] 99.2% | [17] 96.4% | [18] 103% | [19] 103% | [20] 89.2%

CC(=O)C[n+]1ccc(C)cc1Sc1ccccc1C
inactive: [1] 91% | [2] 107% | [3] 102% | [4] 99.1% | [5] 104% | [6] 94.9% | [7] 98.1% | [8] 112% | [9] 93.5% | [10] 116% | [11] 98.1% | [12] 102% | [13] 102% | [14] 89.3% | [15] 134% | [16] 93% | [17] 96.8% | [18] 88.5% | [19] 97.8% | [20] 90.7%

Cc1onc(-c2ccccc2Cl)c1C(=O)Cl
inactive: [1] 114% | [2] 110% | [3] 101% | [4] 86.5% | [5] 103% | [6] 77% | [7] 108% | [8] 96.9% | [9] 101% | [10] 108% | [11] 121% | [12] 101% | [13] 109% | [14] 101% | [15] 115% | [16] 117% | [17] 91.7% | [18] 113% | [19] 103% | [20] 108%

CC(=O)Nc1ccc(O)c(C)c1
inactive: [1] 99.8% | [2] 95% | [3] 100% | [4] 98% | [5] 104% | [6] 100% | [7] 93.5% | [8] 88.1% | [9] 105% | [10] 109% | [11] 109% | [12] 98.6% | [13] 98.8% | [14] 96.9% | [15] 116% | [16] 100% | [17] 105% | [18] 100% | [19] 87.8% | [20] 100%

O=C(Oc1ccccc1Cl)c1ccc(Cl)cc1Cl
inactive: [1] 101% | [2] 102% | [3] 107% | [4] 87.9% | [5] 102% | [6] 103% | [7] 98.8% | [8] 89.3% | [9] 95.9% | [10] 104% | [11] 110% | [12] 99.6% | [13] 103% | [14] 98.3% | [15] 102% | [16] 105% | [17] 95.1% | [18] 95.6% | [19] 94.3% | [20] 98.1%

O=C(O)Cc1ccccn1
inactive: [1] 102% | [2] 102% | [3] 102% | [4] 109% | [5] 108% | [6] 99.1% | [7] 100% | [8] 106% | [9] 102% | [10] 97.8% | [11] 111% | [12] 108% | [13] 85.7% | [14] 116% | [15] 133% | [16] 100% | [17] 114% | [18] 109% | [19] 98.6% | [20] 112%
